Molecules are shown by their SMILES. Records with an inconclusive call do not appear. A structure can be active in one record and inactive in another. Activity calls are given as the source filed them. The calls were made as follows, unless noted: active = hit-call score of the fitted dose curve at least 0.9, where 1 is the maximum; inactive = score below 0.9.

These results are taken from PubChem BioAssay (EPA / NIEHS).

Read-out in assay [1]: Monokine induced gamma interferon (MIG), CXCL9 (gene 4283)
The experiment in a line: BSK_3C_MIG: BioMAP Diversity Plus: 3C Assay for Monokine induced gamma interferon (MIG) Biomarker Activity (AID 2283021). Conditions: primary human endothelial cells (HUVEC); actives raise or lower the signal. Summed up: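 Endothelial primary cells (human umbilical vein) are dosed with test chemical in the 3C system. MIG levels are measured by ELISA at 24 h and fitted in both directions relative to DMSO.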

In assay [2] the target is human Vitamin D Receptor (VDR), VDR (gene 7421) (UniProt P11473). The assay is described as follows: ATG_VDR_TRANS: Attagene TRANS-FACTORIAL HepG2 Assay for human Vitamin D Receptor (VDR) (AID 2283022; active = hit-call score of the fitted dose curve at least 0.9, where 1 is the maximum). Summed up: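 Fluorescence of labelled reporter cDNA fragments, resolved by capillary electrophoresis, gives mRNA induction after 24 h treatment of HepG2 cells carrying transfected Gal4-fusion reporter units. Activity is fitted in the positive direction with DMSO as baseline.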
Sequence of human Vitamin D Receptor (VDR), VDR (gene 7421) (P11473 whole entry, looked up, the tested form may be a part): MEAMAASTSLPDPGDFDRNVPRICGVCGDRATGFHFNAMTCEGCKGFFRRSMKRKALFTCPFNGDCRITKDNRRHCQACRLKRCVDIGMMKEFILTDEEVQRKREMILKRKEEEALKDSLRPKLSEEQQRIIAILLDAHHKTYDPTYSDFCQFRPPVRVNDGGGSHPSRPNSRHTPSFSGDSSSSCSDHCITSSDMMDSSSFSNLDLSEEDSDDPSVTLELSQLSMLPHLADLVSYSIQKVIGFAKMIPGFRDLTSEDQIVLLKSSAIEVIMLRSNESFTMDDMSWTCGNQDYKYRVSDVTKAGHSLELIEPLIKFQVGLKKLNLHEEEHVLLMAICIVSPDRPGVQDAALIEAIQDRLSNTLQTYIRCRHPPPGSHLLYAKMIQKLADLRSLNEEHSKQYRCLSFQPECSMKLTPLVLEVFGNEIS

A short description of assay [3]: BSK_3C_SRB: Viability Assessment in the BioMAP Diversity Plus: 3C Assay (AID 2283023).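 Also: fitted both ways against DMSO so a hit may be signal rise or drop.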 Conditions: primary human endothelial cells (HUVEC). Put shortly:
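Cells were dosed with chemical, cultured 24 h, fixed with 10% TCA, stained with 0.1% SRB and read at 560 nm. Human umbilical vein endothelium was used; DMSO served as negative control and baseline.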

Read-out in assay [4]: Matrix Metallopeptidase 1 (MMP1), MMP1 (gene 4312)
The experiment in a line: BSK_BE3C_MMP1: BioMAP Diversity Plus: BE3C Assay for Matrix Metallopeptidase 1 (MMP1) Biomarker Activity (AID 2283024). Conditions: primary human bronchial epithelial cells; actives raise or lower the signal. Summed up: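 MMP1 signal, measured by ELISA after a 24 h chemical exposure of human primary bronchial epithelial cells, is analysed with bidirectional fitting using DMSO as negative control.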

A short description of assay [5]: BSK_3C_Vis: BioMAP Diversity Plus: 3C Assay for Morphology Visualization (AID 2283025).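 Also: fitted both ways so gain or loss versus DMSO counts.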 The following applies: primary human endothelial cells (HUVEC). Summed up: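 Morphology read by light microscopy serves as a background control for the multiplexed 3C assay in human umbilical vein endothelial cells, taken 24 h after dosing, with DMSO as the negative control and bidirectional curve fitting.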

Read-out in assay [6]: Pselectin, SELP (gene 6403)
The experiment in a line: BSK_4H_Pselectin: BioMAP Diversity Plus: 4H Assay for Pselectin Biomarker Activity (AID 2283026). The following applies: primary human endothelial cells (HUVEC); actives raise or lower the signal. Put shortly: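 Endothelial primary cells (human umbilical vein) are dosed, incubated 24 h, and assayed for surface P-selectin by ELISA; responses in either direction are fitted relative to the DMSO negative control.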

The nature of assay [7]: BSK_4H_SRB: Viability Assessment in the BioMAP Diversity Plus: 4H Assay (AID 2283027).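 Also: cells exposed to compound for 24 h before staining.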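 As to AC50: curves fitted both ways versus DMSO so AC50 may be loss or gain.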 The following applies: primary human endothelial cells (HUVEC). Put shortly: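 HUVEC, 24 h post-dose; 10% TCA fix, 0.1% SRB stain, A560 nm. Total protein = overt cytotoxicity, parallel to biomarker read. Bidirectional fit vs DMSO baseline.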
Assay [8] can be described thus: BSK_BE3C_SRB: Viability Assessment in the BioMAP Diversity Plus: BE3C Assay (AID 2283028). The following applies: primary human bronchial epithelial cells. Put shortly: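 Overt cytotoxicity was assessed as total protein in confluent human primary bronchial epithelial cultures 24 h after chemical addition, using 0.1% sulforhodamine B staining read at 560 nm.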
Read-out in assay [9]: Thrombomodulin, THBD (gene 7056)
The assay is described as follows: BSK_3C_Thrombomodulin: BioMAP Diversity Plus: 3C Assay for Thrombomodulin Biomarker Activity (AID 2283029). Conditions: primary human endothelial cells (HUVEC); actives raise or lower the signal. Summed up: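 Endothelial cells from umbilical vein are dosed with test chemical and incubated 24 h. Thrombomodulin is then quantified by ELISA, with DMSO serving as negative control and activity baseline.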

Read-out in assay [10]: Urokinase-type plasminogen activator receptor (uPAR), PLAUR (gene 5329)
The experiment in a line: BSK_4H_uPAR: BioMAP Diversity Plus: 4H Assay for Urokinase-type plasminogen activator receptor (uPAR) Biomarker Activity (AID 2283030). The following applies: primary human endothelial cells (HUVEC); actives raise or lower the signal. Summed up:
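Chemicals are dosed onto human vascular endothelial primary cells (umbilical vein). After 24 h, uPAR is read by ELISA. Gain or loss of signal is fitted relative to DMSO.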

For the molecule `BrC1CCC(Br)C(Br)CCC(Br)C(Br)CCC1Br` (stereo not given), the result in [1], in assay [2], in [8] and in assay [9] was inactive. Further, the AC50 (commonly the midpoint of the concentration-response curve, whichever way the signal moves) was 4.73 µM (active) in [3]; 1.16 µM (active) in assay [4]; 8.03 µM (active) in assay [5]; 2.57 µM (active) in assay [6]; 4.73 µM (active) in assay [7]; 4.6 µM (active) in assay [10].

On to `O=[N+]([O-])c1cc(C(F)(F)F)ccc1Cl`, for which the outcome in assay [1], in assay [3], in assay [4], in assay [5], in assay [6] and in assay [7] was inactive. Also, the result in [8], in [9] and in [10] was inactive.

With `CC(=O)Nc1ccccc1O`, the outcome in assay [1], in assay [2], in [3], in assay [4], in [5] and in [6] was inactive. The result in [7], in assay [8], in assay [9] and in [10] was inactive.

With `N#Cc1ccc(CC(=NNC(=O)Nc2ccc(OC(F)(F)F)cc2)c2cccc(C(F)(F)F)c2)cc1`, the outcome in assay [1], in assay [3], in assay [4], in assay [5], in assay [6] and in assay [7] was inactive. The outcome in assay [8], in assay [9] and in assay [10] was inactive.

`Cc1ccc(Nc2ccc(O)c3c2C(=O)c2ccccc2C3=O)cc1`: the result in assay [1], in assay [2], in [3], in [4], in assay [5] and in assay [6] was inactive. For the same molecule, the result in [7], in assay [8], in assay [9] and in assay [10] was inactive.

`OC[C@H]1O[C@H](O[C@]2(CCl)O[C@H](CCl)[C@@H](O)[C@@H]2O)[C@H](O)[C@@H](O)[C@H]1Cl`: the outcome in assay [1], in [2], in assay [3], in [4], in assay [6] and in [7] was inactive. For the same molecule, the result in assay [8], in assay [9] and in assay [10] was inactive.

On to `CC1COc2ccccc2N1C(=O)C(Cl)Cl` (stereo not given), for which the outcome in assay [1], in assay [2], in assay [8], in [9] and in assay [10] was inactive. The concentration at half-maximal activity (AC50) in [3] is 7.57 µM (active); in assay [5] it was 5.21 µM (active); in assay [6] it was 4.69 µM (active); in assay [7] it was 2.79 µM (active).

In the case of `Nc1cc([N+](=O)[O-])ccc1O`, the outcome in assay [1], in assay [2], in assay [3], in assay [4], in assay [6] and in assay [7] was inactive. In addition, the result in [8], in assay [9] and in assay [10] was inactive. In [4], the AC50 is 0.15 µM (active).

`O=C(O)c1cn(C2CC2)c2cc(N3CCNCC3)c(F)cc2c1=O`: the result in assay [1], in [3], in [4], in assay [5], in assay [6] and in [7] was inactive. Further, the result in assay [8], in [9] and in [10] was inactive.

Regarding `CCCCC(CC)COC(=O)/C=C\C(=O)OCC(CC)CCCC` (stereo not given), the outcome in [1], in [3], in [4], in [5], in assay [6] and in assay [7] was inactive. Also, the result in [8], in assay [9] and in [10] was inactive.

As to `O=C=NC1CCC(CC2CCC(N=C=O)CC2)CC1` (stereo not given), the result in assay [1], in assay [2], in [3], in assay [4], in [6] and in [7] was inactive. For the same molecule, the result in [8], in [9] and in [10] was inactive. Moreover, in assay [5], the concentration at half-maximal activity (AC50) was 37.5 µM (active).

With `C=CCOC(=O)CCC1CCCCC1`, the outcome in assay [1], in assay [2], in [3], in assay [4], in assay [6] and in assay [7] was inactive. Also, the outcome in assay [8], in assay [9] and in [10] was inactive.

On to `c1ccc2sc(SN(C3CCCCC3)C3CCCCC3)nc2c1`, for which the result in assay [1], in assay [7], in assay [8], in assay [9] and in assay [10] was inactive. Moreover, the concentration at half-maximal activity (AC50) in assay [3] is 6.8 µM (active); in assay [4], 6.54 µM (active); in [5] it was 8.8 µM (active); in assay [6] it was 5.21 µM (active).

For the molecule `CC(C)c1ccc(C(C)C)cc1`, the outcome in assay [1], in [2], in [4], in [8] and in [9] was inactive. Also, the half-maximal activity concentration (AC50) in [3] is 30.5 µM (active); in assay [5] it was 37.8 µM (active); in assay [6], 31 µM (active); in assay [7], 30.7 µM (active); in [10] it was 30.9 µM (active).

As to `CCCCCCCCC=O`, the outcome in assay [1], in assay [2], in assay [3], in assay [4], in [5] and in [6] was inactive. Also, the result in assay [7], in assay [8], in assay [9] and in [10] was inactive.

In the case of `COC(=O)c1ccc(C)cc1`, the result in assay [1], in [2], in assay [3], in assay [4], in assay [5] and in assay [6] was inactive. The result in assay [7], in assay [8], in [9] and in assay [10] was inactive.

As to `O=P(c1ccccc1)(c1ccccc1)c1ccccc1`, the result in [1], in assay [3], in assay [4], in [5], in assay [6] and in assay [7] was inactive. For the same molecule, the outcome in [8], in [9] and in assay [10] was inactive.

In the case of `C=C[C@@H](C)CCC=C(C)C`, in assay [2], the result was inactive.

As to `CC(C)(C)C(=O)c1ccccc1`, the call in assay [2] was inactive.

In the case of `N#Cc1ccccc1`, in assay [2], the molecule was called inactive.

On to `CC(=O)O[C@]1(C(C)=O)CC[C@H]2[C@@H]3C[C@H](C)C4=CC(=O)CC[C@]4(C)[C@H]3CC[C@@]21C`, for which the result in [1], in [3], in [5], in assay [6], in [7] and in assay [8] was inactive. For the same molecule, the outcome in assay [9] and in [10] was inactive. In addition, the half-maximal activity concentration (AC50) in assay [4] is 5.07 µM (active).

Turning to `O=c1oc(=O)c2cc3c(=O)oc(=O)c3cc12`, the result in assay [2] was inactive.

For `CNC[C@H](O)c1cccc(O)c1`, the result in [1], in [3], in [4], in [5], in assay [6] and in assay [7] was inactive. Besides, the outcome in assay [8], in assay [9] and in assay [10] was inactive.

`CC(C)c1cccc(O)c1`: in [2], the call was inactive.

As for `OC1OC[C@@H](O)[C@H](O)[C@H]1O` (stereo not given in full), the result in assay [1], in assay [3], in assay [4], in assay [6], in assay [7] and in assay [8] was inactive. In addition, the result in assay [9] and in [10] was inactive.

`O=C(OCc1ccccc1)C(=O)OCc1ccccc1`: the result in assay [2] was inactive.

Regarding `NCCCN1CCOCC1`, the call in assay [2] was inactive.

With `CCc1c(C)cc(N)c(CC)c1N`, the outcome in assay [1], in assay [3], in [4], in [5], in [6] and in [7] was inactive. In addition, the outcome in [8], in assay [9] and in assay [10] was inactive.

With `COCCOCCOCCOCCOCCO`, the molecule was classed as inactive in assay [2].

As for `O=C1NC(=O)c2ccccc21`, in assay [2], the outcome was inactive.
